This note sets out measurements from PubChem BioAssay (NCATS).

Results filed as inconclusive are left out. A number with no mark means an inactive call. Active and inactive are the calls of the source. Unless noted, calls come from the whole dose curve; as a rule, active = well fitted curve in the direction sought with a large enough effect; inconclusive = small, poorly fitted or top-dose-only effect, or another doubt; inactive = no such curve, though single readings can be large; an effect the other way counts as inactive or inconclusive.

The nature of assay [1]: HEK-293 Cancer Cell Toxicity qHTS against the NCATS CANVASS Library (AID 1347355). Note: nearly all actives have a fitted effect of over 65% in size. Note: potency is the fitted concentration of half-maximal effect. In short, it runs like this:
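Cells were seeded at 1000 per well and allowed to settle 4 hours at 37 degrees C before pin transfer of compounds as an 11-point series. Viability was read by CellTiter-Glo luminescence after 72 hours' exposure.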
For orientation: qHTS replaces the single test concentration by a dilution series.

The subject of assay [2] is NAD(P)H diaphorase (Clostridium kluyveri). In words: Diaphorse counterscreen qHTS: Assay Interference Panel against the NCATS CANVASS Library (AID 1347362). In short, it runs like this: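 Clostridium kluyveri diaphorase in PBS + 0.01% Tween-20 preincubated 15 min with compounds. Resazurin and NADH then added for 5 min at room temperature in the dark; resorufin fluorescence read (ex 525, em 598).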

The nature of assay [3]: KB-8-5-11 Cancer Cell Toxicity qHTS against the NCATS CANVASS Library (AID 1347364). Note: nearly all actives have a fitted effect of over 75% in size. Note: potency is the fitted concentration of half-maximal effect. The gist of the method:
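KB-8-5-11 cells (500/well) in DMEM + 10% FBS were exposed to compounds in an 11-point qHTS series for 72 hr at 37C, 5% CO2. Viability was read by CellTiter-Glo luminescence.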

A short description of assay [4]: KB-3-1 Cancer Cell Toxicity qHTS against the NCATS CANVASS Library (AID 1347366). Note: nearly all actives have a fitted effect of over 75% in size. Note: potency is the fitted concentration of half-maximal effect. In short, it runs like this: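 KB-3-1 cells (500 cells/well) in DMEM + 10% FBS were treated with compounds for 72 hr at 37C, 5% CO2. Viability was read as CellTiter-Glo luminescence after 10 minutes at room temperature.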
In assay [5] the target is Nuclear receptor subfamily 1 group I member 3 (Homo sapiens) (UniProt Q14994). In words: qHTS for Constitutive Androstane Receptor (CAR) Antagonist screened against the NCATS CANVASS Library (AID 1347372). Note: potency is the fitted concentration of half-maximal effect. In short, it runs like this:
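HepG2 cells stably carrying hCAR and CYP2B6-2.2kb luciferase reporter, 2500 cells/well, compound with 50 nM CITCO agonist for 24hr at 37C. ONE-Glo luminescence measured CAR activity; CellTiter-Fluor read viability.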

Assay [6] can be described thus: DH5-alpha competent E. coli microbial cell viability qHTS against the NCATS CANVASS Library (AID 1347377). Particulars: outcome: dose series up to 46.1 µM unless noted. The gist of the method:
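DH5-alpha E. coli suspension (0.9 OD culture diluted to 0.2 OD) exposed to compounds in an 11-point series, overnight at 37C, 5% CO2. Viability read as ATP by BacTiter-Glo luminescence after 20 min at room temperature.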

The nature of assay [7]: qHTS for H2AX Agonists against the NCATS CANVASS Library (AID 1347378). The gist of the method: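 CHO-K1 cells were plated overnight at 37C, then exposed to compounds (concentration series, 0.76% DMSO final) for 3 hr at 37C. Lysates received Eu-cryptate anti-pH2AX (S139) and d2 anti-H2AX antibodies; after 24 hr at room temperature, TR-FRET 665/620 nm ratio was read.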
Assay [8] can be described thus: Viability qHTS for inhibitors of the SERCaMP assay screened against the NCATS CANVASS Library (AID 1347400). Note: nearly all actives have a fitted effect of over 70% in size. Note: potency is the fitted concentration of half-maximal effect. The gist of the method: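 SH-SY5Y-GLuc SERCaMP MJH297-derived cells (1000 cells/well) were pre-incubated 4 h at 37C, then exposed to compounds for 48 h. Viability was read as CellTiter-Glo luminescence; bortezomib served as positive control.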
Assay [9] in a line: qHTS for inhibitors of Rabies Virus screened against the NCATS CANVASS Library (AID 1347402; calls by dose curve; note: series mostly up to about 46 µM).

Nuclear receptor subfamily 1 group I member 3 (Homo sapiens), sequence (Q14994 whole entry, looked up): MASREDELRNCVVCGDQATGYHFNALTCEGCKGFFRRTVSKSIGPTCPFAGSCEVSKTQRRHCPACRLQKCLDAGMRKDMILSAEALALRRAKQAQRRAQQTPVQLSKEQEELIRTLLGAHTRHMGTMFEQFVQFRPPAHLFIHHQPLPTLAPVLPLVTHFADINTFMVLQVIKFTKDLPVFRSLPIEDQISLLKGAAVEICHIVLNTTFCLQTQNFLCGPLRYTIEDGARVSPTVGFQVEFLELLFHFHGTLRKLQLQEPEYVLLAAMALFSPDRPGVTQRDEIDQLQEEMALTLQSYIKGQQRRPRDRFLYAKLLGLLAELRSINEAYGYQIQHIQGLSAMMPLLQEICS

For `O[C@H]1C=C[C@@]23CCN(Cc4cc5c(cc42)OCO5)[C@@H]3C1`, the Potency result in assay [1], in [2], in [3], in assay [4], in assay [5] and in assay [7] was “inactive” throughout. Further, the Potency entry in [8] was “inactive”. For the same compound, the compound was called inactive in assay [6] and in assay [9].
Regarding `C[C@]12CC(O)C3[C@@H](CCC4C[C@@H](O)CC[C@@]43CO)[C@@]1(O)CC[C@@H]2C1=CC(=O)OC1` (some centres undefined), the Potency in assay [1] was 13200 nM (active); in [3], 18700 nM (active); in [4] it was 26400 nM (active); in assay [5], 10500 nM (active); in assay [8], 13500 nM (active). The Potency entry in assay [2] and in assay [7] was “inactive” throughout. Further, in [6], the compound was called inactive.
Regarding `C/C(=C\[C@H](C)C(=O)C[C@H](O)CC1CC(=O)NC(=O)C1)[C@@H]1OC(=O)/C=C/CC/C=C/C=C/[C@@H]1C`, the Potency in [1] was 148 nM (active); in assay [3] it was 2350 nM (active); in assay [4], 1480 nM (active); in assay [5], 741 nM (active); in [8], 538 nM (active). Further, the compound was classed as inactive in [6].
Turning to `CC(=O)O[C@H]1CC[C@@]2(C)C(CC[C@]3(C)C2CC=C2C4CC(C)(C)CC[C@]4(C)CC[C@]23C)C1(C)C` (some centres undefined), the outcome in assay [9] was inactive.
As to `CO[C@H]1C[C@H](O[C@H]2[C@@H](O)C[C@H](O[C@H]3CC[C@]4(C=O)[C@H]5CC[C@]6(C)C(C7=CC(=O)OC7)CC[C@]6(O)[C@@H]5CC[C@]4(O)C3)O[C@@H]2C)O[C@H](C)[C@H]1O[C@H]1C[C@@H](OC)[C@@H](O[C@@H]2O[C@H](CO)[C@@H](O)[C@H](O)[C@H]2O)[C@@H](C)O1` (some centres undefined), the Potency in [1] is 118 nM (active); in assay [3] it was 166 nM (active); in assay [4], 187 nM (active); in assay [5], 417 nM (active); in assay [8], 135 nM (active). For the same compound, the Potency result in assay [2] and in assay [7] was “inactive” throughout. In [6], the compound was classed as inactive.
As to `C[N+](C)(C)CCc1c[nH]c2ccccc12`, the Potency entry in [1], in assay [2], in assay [3], in assay [4], in [5] and in assay [7] was “inactive” each time. Further, the Potency entry in assay [8] is “inactive”. Moreover, the outcome in [6] and in assay [9] was inactive.
As to `CC[C@H]1CN2CCc3c([nH]c4cccc(OC)c34)[C@@H]2C[C@@H]1/C(=C\OC)C(=O)OC`, in assay [1], the Potency was 23500 nM (active). The Potency result in assay [2], in assay [3], in assay [4], in assay [5], in [7] and in [8] was “inactive” each time. For the same compound, in assay [6], the compound was classed as inactive.
